This is an account of results in PubChem BioAssay.

The nature of experiment [1]: polyglutamine-triggered caspase-3 activation inhibitors, cell-based (AID 1583). Particulars: polyglutamine-induced caspase-3 activation, cell assay; stronger effect = higher value;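 tested at 10 µM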.
Experiment [2] can be described thus: suppressors of polyQ aggregation in yeast, 75Q-TubU reporter (AID 1593). The settings on record: Yeast 75Q polyglutamine aggregation reporter.
Experiment [3] in a line: rescue of polyQ-huntingtin neuronal dysfunction in worms, whole organism, C. elegans mechanosensory neurons, N-terminal huntingtin (AID 1599). Particulars: touch response, stronger effect = higher value.
A short description of experiment [4]: inhibitors of mitochondrial cytochrome c release, biochemical, purified mitochondria (AID 1603).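 Note: mouse liver mitochondria challenged with calcium chloride; signal normalized to the plate average as 100%.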 Particulars: stronger effect = lower value.
The nature of experiment [5]: inhibitors of polyQ protein aggregation (AID 1604). Particulars: polyglutamine-induced protein aggregation inhibition assay; stronger effect = higher value; tested at 2.5 µM.
Experiment [6] can be described thus: enhancers of glutamate uptake in motor neurons, MN-1 cell line (AID 1612).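 Note: tested at 1 µM final; 0% = mean of DMSO vehicle wells on each plate; positive means more glutamate uptake than control and negative means less.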 Particulars: MN-1 motor neuron cells, stronger effect = higher value.
A short description of experiment [7]: reducers of polyQ inclusions in PC12 cells, cell-based, NGF-treated PC12, GFPQ80 (AID 1614).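 Note: lower means fewer inclusions and 0 means no inclusions at all.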 The settings on record: PC12 NGF-treated GFP-polyQ80 inclusion reduction.
Experiment [8] in a line: suppressors of polyglutamine aggregation in yeast, 75Q-TubH (AID 1616). The settings on record: S. cerevisiae 75Q-TubH polyglutamine aggregation suppression; stronger effect = higher value.
In experiment [9] the target is ATP-dependent translocase ABCB1 (Homo sapiens) (UniProt P08183). Briefly: MDR1 (ABCB1) efflux transporter inhibition, cell-based (AID 377; in the data active = fluorescence slope change above about 50%). Particulars: MDR1-expressing cells, fluorescent substrate accumulation slope; stronger effect = higher value; concentration not given here.
Experiment [10] can be described thus: inhibitors of polyQ aggregate elongation, biochemical, solid-phase synthetic aggregates, QA3 (AID 1585). The settings on record: biotin-polyQ incorporation; EC50: measured here: elongation inhibition potency; inhibition: at 100 µM, stronger effect = higher value.
The nature of experiment [11]: hESC survival regulators, cell-based (AID 493140).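 Note: cells exposed to compounds for four days before counting.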 The settings on record: human embryonic stem cell survival screen; stronger effect = higher value.
Experiment [12] can be described thus: protection against mutant huntingtin cytotoxicity, PC12 cells, LDH release (AID 1610). The settings on record: PC12 mutant huntingtin toxicity, final LDH at 4 uM, stronger effect = lower value.

SMILES strings stand for the structures. Inconclusive results are not listed. For part of these data: Potency and affinity values are given separately. Calls of active or inactive are those of the source. Unless noted, the rule behind the calls is not given here.

Broadly, the inhibition is the drop in the measured response relative to a control, in per cent. The EC50 is the concentration needed to bring the measured effect to its halfway point.

Chain of ATP-dependent translocase ABCB1 (Homo sapiens) (P08183 whole entry, looked up): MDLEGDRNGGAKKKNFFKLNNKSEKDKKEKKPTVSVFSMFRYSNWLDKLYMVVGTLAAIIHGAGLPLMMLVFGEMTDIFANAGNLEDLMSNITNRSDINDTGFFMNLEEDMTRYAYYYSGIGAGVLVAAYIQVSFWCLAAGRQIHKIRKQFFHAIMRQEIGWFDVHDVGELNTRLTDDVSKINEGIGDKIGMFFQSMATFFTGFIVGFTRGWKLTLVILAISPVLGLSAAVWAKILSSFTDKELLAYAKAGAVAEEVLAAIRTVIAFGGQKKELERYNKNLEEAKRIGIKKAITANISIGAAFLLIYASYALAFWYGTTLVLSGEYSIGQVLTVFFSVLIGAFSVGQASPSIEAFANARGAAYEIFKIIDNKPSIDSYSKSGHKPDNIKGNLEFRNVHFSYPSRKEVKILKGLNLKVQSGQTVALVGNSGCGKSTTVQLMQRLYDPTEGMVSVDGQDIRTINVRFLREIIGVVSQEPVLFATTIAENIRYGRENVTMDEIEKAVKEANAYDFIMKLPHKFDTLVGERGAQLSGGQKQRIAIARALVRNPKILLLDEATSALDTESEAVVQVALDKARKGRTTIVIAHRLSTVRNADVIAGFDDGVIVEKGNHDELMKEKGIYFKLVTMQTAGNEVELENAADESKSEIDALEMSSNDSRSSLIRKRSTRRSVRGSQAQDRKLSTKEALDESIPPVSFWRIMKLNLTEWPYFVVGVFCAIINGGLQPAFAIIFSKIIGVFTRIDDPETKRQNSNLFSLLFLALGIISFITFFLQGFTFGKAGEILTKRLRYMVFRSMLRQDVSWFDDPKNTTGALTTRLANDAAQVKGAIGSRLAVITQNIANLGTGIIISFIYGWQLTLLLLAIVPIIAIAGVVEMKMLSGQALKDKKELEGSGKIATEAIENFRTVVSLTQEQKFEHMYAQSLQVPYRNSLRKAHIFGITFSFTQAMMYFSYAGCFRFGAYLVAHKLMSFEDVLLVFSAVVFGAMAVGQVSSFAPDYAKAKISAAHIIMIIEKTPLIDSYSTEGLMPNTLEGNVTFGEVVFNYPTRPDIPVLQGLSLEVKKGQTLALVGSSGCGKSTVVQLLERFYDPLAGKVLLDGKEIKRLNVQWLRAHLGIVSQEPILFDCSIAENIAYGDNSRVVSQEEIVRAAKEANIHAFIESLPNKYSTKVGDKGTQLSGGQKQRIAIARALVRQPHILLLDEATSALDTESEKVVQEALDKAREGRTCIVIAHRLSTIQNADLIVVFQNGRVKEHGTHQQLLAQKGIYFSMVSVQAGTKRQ

For `CN1CCCN=C1COC(=O)C(O)(c1ccccc1)C1CCCCC1` (configuration not stated), the inhibition in experiment [1] came out at 21.6%. The molecule further gave a score in [2] of 1.24. In [3], this molecule showed a rescue above control of 4.84. Also, the cytochrome c release ratio in [4] was 0.8. Also, in experiment [5], the inhibition of aggregation came to 60.8%. Moreover, in experiment [6], the glutamate uptake change was 10.4%. The inclusion score in [7] was 2. Also, the aggregation suppression score in experiment [8] came out at 1.26.

As to `CO[C@@]1(NC(=O)C(C(=O)O)c2ccc(O)cc2)C(=O)N2C(C(=O)O)=C(CSc3nnnn3C)CO[C@@H]21` (some centres not stated), the fluorescence slope change in experiment [9] is 63.7% (active). Moreover, the inhibition in [1] was 10.7%. In experiment [10], the EC50 was 2000 nM and the inhibition is 91.1% (active). The molecule further gave a score in [2] of 1.04. For the same molecule, the rescue above control in experiment [3] is 12.8. The cytochrome c release ratio in experiment [4] amounted to 0.83. The inhibition of aggregation in [5] was 72.2%. For the same molecule, the glutamate uptake change in [6] is 0.13%. This molecule also gave an inclusion score in experiment [7] of 1. Besides, the aggregation suppression score in [8] turned out to be 1.14. In experiment [11], the survival is 6.42 (inactive).

Take `CC1=C(C(=O)O)N2C(=O)[C@@H](NC(=O)[C@H](N)C3=CCC=CC3)[C@H]2SC1`: the inhibition in experiment [1] is -6.99%. The same molecule registered a score in experiment [2] of 1.49. For the same molecule, the rescue above control in [3] turned out to be 19. For the same molecule, the cytochrome c release ratio in experiment [4] came to 0.86. Also, the inhibition of aggregation in [5] turned out to be 74.7%. Also, the glutamate uptake change in experiment [6] is -0.28%. In experiment [7], this molecule registered an inclusion score of 2. The molecule further gave an aggregation suppression score in [8] of 1.56.

Regarding `S=P(N1CC1)(N1CC1)N1CC1`, in [1], the inhibition was 8.19%. Further, in experiment [2], the score stood at 0.94. This molecule displayed a rescue above control in [3] of -0.95. Besides, the cytochrome c release ratio in [4] is 0.82. In [5], the inhibition of aggregation came out at 63.2%. The glutamate uptake change in [6] was found to be 2.63%. In experiment [7], this molecule yielded an inclusion score of 1.5. Further, in experiment [8], the aggregation suppression score stood at 0.449.

With `CC(NCCC(c1ccccc1)c1ccccc1)c1ccccc1` (configuration not stated), the fluorescence slope change in [9] is 200% (active). In addition, the inhibition in experiment [1] came out at 36.8%. This molecule also registered a score in experiment [2] of 1.04. Besides, the rescue above control in [3] came to 0. Moreover, the cytochrome c release ratio in experiment [4] turned out to be 0.33. Moreover, the inhibition of aggregation in [5] is -3.7%. The molecule further yielded a normalised LDH release in experiment [12] of 1.14. Moreover, the glutamate uptake change in experiment [6] is -8.71%. Besides, the aggregation suppression score in experiment [8] came to 1.16. The survival in experiment [11] is 3.08 (inactive).

For `NC(=O)NC(=O)Cc1ccccc1`, in experiment [1], the inhibition worked out at 24.8%. Also, the score in experiment [2] was 1.34. The rescue above control in [3] was -4.86. The cytochrome c release ratio in [4] amounted to 1.02. For the same molecule, the inhibition of aggregation in [5] was 4.16%. Further, the glutamate uptake change in experiment [6] was -11.7%. The inclusion score in experiment [7] was found to be 2. For the same molecule, the aggregation suppression score in experiment [8] worked out at 1.17.

`CCOC(N)=O`: the inhibition in [1] was -5.88%. This molecule displayed a score in experiment [2] of 1.23. For the same molecule, in experiment [3], the rescue above control is -10. In experiment [4], the cytochrome c release ratio stood at 0.98. The inhibition of aggregation in experiment [5] stood at 58.9%. Moreover, the glutamate uptake change in [6] is -13.5%. In [7], this molecule showed an inclusion score of 2. For the same molecule, the aggregation suppression score in [8] was 1.21.

Regarding `N=C(N)N`, in experiment [1], the inhibition is 11.9%. This molecule also returned a score in experiment [2] of 0.82. The same molecule registered a rescue above control in experiment [3] of -2.24. In addition, in experiment [4], the cytochrome c release ratio came out at 0.89. In addition, in experiment [5], the inhibition of aggregation is 73.1%. In addition, in experiment [6], the glutamate uptake change was determined as 5.8%. Besides, the inclusion score in experiment [7] came out at 2. Moreover, the aggregation suppression score in experiment [8] was determined as 0.901.

On to `Oc1cccc(O)c1`, for which the inhibition in experiment [1] amounted to 9.11%. The same molecule came in with a score in [2] of 1.66. In experiment [3], this molecule showed a rescue above control of 3.39. Further, in experiment [4], the cytochrome c release ratio was 0.9. Also, in [5], the inhibition of aggregation came to 60.3%. The glutamate uptake change in experiment [6] came to 8.45%. The inclusion score in experiment [7] is 2. Besides, in experiment [8], the aggregation suppression score came to 1.13.

Turning to `O=C(O)c1ccc(S(=O)(=O)N(Cl)Cl)cc1`, the inhibition in [1] came to 18.5%. The molecule also gave a score in experiment [2] of 1.25. The molecule further registered a rescue above control in experiment [3] of 8.13. In addition, the cytochrome c release ratio in experiment [4] was 0.74. Also, in experiment [5], the inhibition of aggregation was 56.3%. Further, in experiment [6], the glutamate uptake change is -1.46%. In experiment [7], this molecule registered an inclusion score of 2. The same molecule showed an aggregation suppression score in [8] of 1.13.

As for `CCCOc1ccc2nc(NC(=O)OC)[nH]c2c1`, in experiment [1], the inhibition was found to be 0.98%. In addition, the score in experiment [2] worked out at 1.01. Besides, the rescue above control in experiment [3] amounted to 0. Further, the cytochrome c release ratio in experiment [4] is 0.9. For the same molecule, in experiment [5], the inhibition of aggregation worked out at 22.1%. Further, in experiment [6], the glutamate uptake change is -36.6%. This molecule gave an inclusion score in [7] of 2. For the same molecule, the aggregation suppression score in [8] came to 0.918.

Regarding `O=C1c2cccc(O)c2C(=O)c2c(O)cccc21`, the inhibition in experiment [1] is -36.4%. The molecule also gave a score in experiment [2] of -0.3. In experiment [3], this molecule gave a rescue above control of -2. In addition, the cytochrome c release ratio in experiment [4] turned out to be 1.21. In addition, the inhibition of aggregation in experiment [5] came to 58.9%. Also, in experiment [6], the glutamate uptake change was -10.8%. The inclusion score in [7] was 2. This molecule returned an aggregation suppression score in experiment [8] of 0.219.
